Screens as filed in PubChem BioAssay.
PAFAH2 inh = PAFAH2 enzyme inhibitors, primary screen, biochemical, fluorescence polarization, human; Platelet-activating factor acetylhydrolase 2, cytoplasmic (Homo sapiens), Q99487; recombinant PAFAH2, FP-rhodamine activity probe; inhibition, % at 3.39 µM; 340,000 tested, 0.99% active; AID 492956, 2010;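 active = inhibition above the mean over all tested compounds plus 3 SD, cut at about 30% in these data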;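 note: inhibitors block probe labeling of enzyme so polarization drops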
eLon inh = inhibitors of E. coli Lon protease, primary screen, biochemical, fluorescence polarization; purified E. coli Lon protease; inhibition, % at 7.94 µM; 360,000 tested, 0.42% active; P0A9M0; in the data active = inhibition above about 13%, passing the limit was not always enough
PAFAH1B2 inh = PAFAH1B2 enzyme inhibitors, primary screen, biochemical, fluorescence polarization, human; Platelet-activating factor acetylhydrolase IB subunit alpha2 (Homo sapiens), P68402; recombinant PAFAH1B2, FP-rhodamine activity probe; inhibition, % at 3.39 µM; 340,000 tested, 1.2% active;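 active = inhibition above the mean of all tested compounds plus 3 SD, cut at about 24% in these data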
pPAFAH inh = pPAFAH enzyme inhibitors, primary screen, biochemical, fluorescence polarization, human; Platelet-activating factor acetylhydrolase (Homo sapiens), Q13093; recombinant pPAFAH, FP-rhodamine probe fluorescence polarization; inhibition, % at 3.39 µM; 330,000 tested, 1.5% active; AID 463082, 2010;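 active = inhibition above the mean inhibition across the screen plus 3 SD, cut at about 25% in these data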;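 note: inhibitors block binding of the rhodamine activity-based probe so polarization drops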
PAFAH1B3 inh = PAFAH1B3 enzyme inhibitors, primary screen, biochemical, fluorescence polarization, human; Platelet-activating factor acetylhydrolase IB subunit alpha1 (Homo sapiens), Q15102; recombinant PAFAH1B3, FP-rhodamine probe; inhibition, % at 3.39 µM; 340,000 tested, 0.28% active; AID 492972, 2010;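 active = inhibition above the screen-wide average of all tested compounds plus 3 SD, cut at about 25% in these data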
Rin1 Abl inh = inhibitors of Rin1-Abl protein binding, primary screen, biochemical, TR-FRET | AID 588664, 2011 | 360,000 tested, 0.4% active | inhibition, % at 7.35 µM; in the data active = inhibition above about 5%, passing the limit was not always enough
pPAFAH FP conf = pPAFAH (PLA2G7) enzyme inhibitors, confirmation, biochemical, fluorescence polarization, human | 2,300 tested, 72% active | recombinant pPAFAH, FP-Rh probe fluorescence polarization | AID 463230, 2010 | shares compounds with pPAFAH inh | inhibition, % at 3.39 µM;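 active = mean inhibition of the triplicate above the hit cutoff set for the earlier primary screen, cut at about 25% in these data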
Each line names hits and unclear results; the compound was inactive in the other large screens (follow-up assays come after a bar, where shown). Hits are enriched below; roughly 3.1% of the tested compounds scored in any of these assays.

Cc1ccc2nc(N3CCN(C(=O)CCCC(=O)O)CC3)nc(-c3ccccc3)c2c1	none
N=C1/C(=C/c2ccc(-c3cccc(C(=O)O)c3)o2)C(=O)N=C2SC=C(c3ccccc3)N12	PAFAH2 inh 32.0, PAFAH1B2 inh 26.3, pPAFAH inh 49.9, PAFAH1B3 inh 26.6 | pPAFAH FP conf 61.9
COc1ccc(NC(=O)CSc2nc3nc(C)cc(C)c3c(=O)[nH]2)cc1	pPAFAH inh 69.3 | pPAFAH FP conf inactive
COc1ccc(OC)c(N2C(=O)[C@@H]3C(c4ccccc4Cl)=NO[C@@H]3C2=O)c1	pPAFAH inh 37.9 | pPAFAH FP conf inactive
O=S(=O)(Nc1ccc2c(c1)nc1n2CCN(Cc2ccccc2)C1)c1ccc(F)cc1	pPAFAH inh 35.5 | pPAFAH FP conf inactive
Cc1ccc(CO/N=C/C2=C(Cl)c3ccccc3CC2)cc1	none
COc1ccc(CNC(=O)COc2ccc(S(=O)(=O)N3CCCCC3)cc2Cl)cc1	none
COCCNC(=O)CN1C(=O)NC2(CCOc3ccccc32)C1=O (configuration not stated)	none
O=C(N/N=C/c1cc(Br)cc([N+](=O)[O-])c1O)c1ccc(NC(=O)c2ccc(F)cc2)cc1	pPAFAH inh 38.0 | pPAFAH FP conf 55.0
O=C(NNC(=S)Nc1ccc(Cl)c(Cl)c1)c1ccccn1	pPAFAH inh 37.2 | pPAFAH FP conf 51.1
O=C(COC(=O)c1c2c(nc3ccccc13)/C(=C/c1cccc([N+](=O)[O-])c1)CCC2)NC1CCS(=O)(=O)C1 (configuration not stated)	pPAFAH inh 38 | pPAFAH FP conf 44
O=C(COC(=O)c1ccc(O)cc1O)Nc1ncc(Cl)cc1Cl	none
Oc1c(Br)cc(C=Nc2ccc3nc(-c4ccccc4)[nH]c3c2)c(O)c1Br	pPAFAH inh 44 (no result: PAFAH2 inh, eLon inh, PAFAH1B2 inh, PAFAH1B3 inh, Rin1 Abl inh) | pPAFAH FP conf 35
Cc1ccc(NC2=C/C(=N/S(=O)(=O)c3cccs3)c3ccccc3C2=O)cc1	pPAFAH inh 53, PAFAH1B3 inh 45 | pPAFAH FP conf 65
COc1ccccc1OCC(=O)OC/C(O)=C(\C#N)c1nc2ccccc2[nH]1	none
N=C1c2c(cc(=O)n3c2[nH]c2ccccc23)CN1CCN1CCOCC1	pPAFAH inh 35.7 | pPAFAH FP conf inactive
Cc1ccc(N(CC(=O)NC2CCCCC2)C(=O)CNC(=O)c2cccs2)cc1	none
O=C(N/N=C/c1ccncc1)c1ccc2c(c1)OCO2	pPAFAH inh 41 | pPAFAH FP conf inactive
COc1ccccc1/C=C/c1ccc2cccc(O)c2n1	pPAFAH inh 42 | pPAFAH FP conf inactive
O=C(Nc1cnc2ccccc2c1)c1ccncc1	pPAFAH inh 51.6 | pPAFAH FP conf inactive
Cc1oc2c(O)c(O)ccc2c(=O)c1-c1cnn(-c2ccccc2)c1	PAFAH2 inh 33, pPAFAH inh 51 | pPAFAH FP conf 60
COc1cccc(/C=C/C(=O)OCC(=O)NCc2ccco2)c1	none
O=C(CN1C(=O)c2ccccc2C1=O)NC(Cc1ccccc1)C(=O)O (configuration not stated)	none (no result: pPAFAH inh)
CC(C)NC(=O)NC(=O)COC(=O)c1cc(S(=O)(=O)N2CCCCC2)ccc1N1CCOCC1	none
COc1ccc(OCCCC(=O)NCCc2nc3ccccc3[nH]2)cc1	none
COc1ccc(S(=O)(=O)c2c(N)n(Cc3ccco3)c3nc4ccccc4nc23)cc1	pPAFAH inh 36.1 | pPAFAH FP conf inactive
O=[N+]([O-])c1cc(C(F)(F)F)cc([N+](=O)[O-])c1NN=C1CCCCC1	pPAFAH inh 34.9 | pPAFAH FP conf inactive
Cc1cc(C)cc(NC(=O)COC(=O)C2CC3C=CC2C3)c1 (configuration not stated)	none (no result: PAFAH2 inh, PAFAH1B2 inh, pPAFAH inh, PAFAH1B3 inh)
O=C(Nc1ccc([N+](=O)[O-])cc1)c1cccc([N+](=O)[O-])c1	none (no result: PAFAH2 inh, PAFAH1B2 inh, pPAFAH inh, PAFAH1B3 inh)
CCn1c(NC(=O)c2cccc(Cn3cc(Cl)cn3)c2)nc2ccccc21	pPAFAH inh 65.0 | pPAFAH FP conf 64.5
COc1ccc(-c2c(C(=O)c3ccccc3)[nH]c(N)c2C(=O)NC2CC2)cc1OC	none (no result: PAFAH2 inh, PAFAH1B2 inh, pPAFAH inh, PAFAH1B3 inh, Rin1 Abl inh)
